# Values joined by “and” are separate entries in the source; they are usually repeats but may differ in a detail not shown here. Equal entries are not always repeated. Results filed as inconclusive are left out. Entries that show only a call come without a potency. Active and inactive are the calls of the source. Unless noted, calls follow the shape of the dose curve; as a rule, active = well fitted curve in the direction sought with a large enough effect; inconclusive = small, poorly fitted or top-dose-only effect, or another doubt; inactive = no such curve, though single readings can be large; an effect the other way counts as inactive or inconclusive. Numbered stars: 1 amine (or outer) side, 2 acyl side, 3 side chain; on linkers, the order of the positions; unused ones are H or OH. Bridge positions count the residues as written; N and C are the ends. Square brackets hold non-standard residues; d marks the D form. Peptide text beside a SMILES is read from it. I, II: the chains in the order shown. Actinocin(9to1) = Cc1c2oc3c(C)ccc(C(=O)[*:1])c3nc-2c(C(=O)[*:2])c(N)c1=O; NMeV = CN[C@H](C(=O)O)C(C)C; Sar = CNCC(=O)O
# Assays:
# [1] = target: Peroxisome proliferator-activated receptor gamma (Homo sapiens) (UniProt P37231); experiment: qHTS assay for small molecule agonists of peroxisome proliferator-activated receptor gamma signaling (AID 588536; active = well fitted curve in the direction sought with a large enough effect in the signal ratio, with a control signal flat, not every such curve was filed as active; the % refers to the signal ratio)
# Summary of the method: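 Beta-lactamase reporter read-out: CCF4 fluorescence (ex 405, em 460/530 nm) after 2 h at RT. HEK293 GeneBLAzer cells were treated for 16 h at 37 C. Hill fits gave EC50 and efficacy versus 2 uM rosiglitazone (100%) and DMSO (0%).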
# [2] = target: Vitamin D3 receptor (Homo sapiens) (UniProt P11473); experiment: qHTS assay for small molecule antagonists of vitamin D receptor signaling (AID 588541; calls by dose curve;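 also: receptor activated by calcitriol during compound treatment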)
# Summary of the method: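 VDR-UAS-bla HEK293T cells in 2% charcoal-stripped FBS were stimulated with 1-alpha,25-dihydroxyvitamin D3 (3 nM final) plus compound for 16 h at 37 C. The beta-lactamase CCF4 readout was normalized to 50 nM agonist and DMSO, and Hill fits gave IC50.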
# [3] = target: Vitamin D3 receptor (Homo sapiens) (UniProt P11473); experiment: qHTS assay for small molecule agonists of vitamin D receptor signaling (AID 588543; calls by dose curve)
# Summary of the method: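 qHTS in agonist mode: compound titrations stimulate a VDR-driven β-lactamase reporter in HEK293T cells over 16 h at 37 °C. Response normalized to 50 nM 1α,25-dihydroxyvitamin D3 = 100%, DMSO = 0%; Hill fitting gives EC50 and maximal response.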
# [4] = target: Thyroid hormone receptor beta (Homo sapiens) (UniProt P10828); experiment: qHTS assay for small molecule antagonists of thyroid hormone receptor beta signaling (AID 588547; active = well fitted inhibition curve with a large enough effect in the signal ratio, with a control signal flat, not every such curve was filed as active; the % refers to the signal ratio; also: potency is read from the fitted curve at half-maximal effect;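 as to activity change % (negative = inhibition): cells stimulated with 0.4 nM T3 agonist during compound exposure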); details: TR-UAS-bla HEK293, beta-lactamase ratio, antagonist mode, 18 h
# Summary of the method: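 TR-UAS-bla GripTite HEK293 cells in 2% charcoal/dextran FBS medium; compounds 0.59 nM to 92 uM with T3 at 0.4nM final, 18 h at 37 C. Beta-lactamase read by CCF4 fluorescence (460/530 nm); Hill fits gave IC50 and efficacy.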
# [5] = target: Voltage-gated inwardly rectifying potassium channel KCNH2 (Homo sapiens) (UniProt Q12809); experiment: qHTS Assay for Small Molecule Inhibitors of the Human hERG Channel Activity (AID 588834);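 also: U2OS cells transduced with hERG by BacMam; top concentration of the series differs between compounds; lower thallium flux fluorescence means stronger hERG block; nearly all actives have a fitted effect of over 50% in size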
# Summary of the method: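 Cells were infected with hERG-BacMam virus for 4 hrs at room temperature, grown overnight, then seeded at 2000/well. After dye loading and roughly 10 min compound treatment, thallium influx was triggered and fluorescence recorded.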
# [6] = S16 Schwann cell PMP22 intronic element beta-lactamase assay (AID 624044; calls by dose curve; also: nearly all actives have a fitted effect of over 15% in size); details: S16 rat Schwann cells, PMP22 element beta-lactamase FRET, 24 h; ratio activity, negative = inhibition: at 38.3 µM (top of the series)
# Summary of the method: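 Beta-lactamase reporter under a PMP22 intronic regulatory element in stable S16 rat Schwann cells; 24 h compound exposure. 460 nm blue signal normalized between DMSO (0%) and potassium clavulanate, with 535 nm FRET tracking viability; curves classed by r2 and response.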
# [7] = target: Glucocorticoid receptor (Homo sapiens) (UniProt P04150); experiment: qHTS assay for small molecule agonists of glucocorticoid receptor signaling (AID 588532; active = well fitted curve in the direction sought with a large enough effect in the signal ratio, with a control signal flat; the % refers to the signal ratio); details: HeLa MMTV-bla, beta-lactamase ratio, agonist, 18 h; stronger effect = higher value; percent of dexamethasone control, DMSO zero
# Summary of the method: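 MMTV-bla HeLa beta-lactamase reporter cells in 1% charcoal/dextran FBS medium, compounds up to 92 uM for 18 h at 37 C, CCF4 readout; normalized to 0.1 uM dexamethasone (100%), EC50 and efficacy from Hill fits.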
# [8] = target: Thyroid hormone receptor beta (Homo sapiens) (UniProt P10828); experiment: qHTS assay for small molecule agonists of thyroid hormone receptor beta signaling (AID 588545; calls by dose curve)
# Summary of the method: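 HEK 293 TR-UAS-bla; agonist mode; 18 hrs, 37 C; CCF4, ex 405/em 460 and 530 nm; norm. T3 10 nM = 100%, DMSO = 0%; Hill fit → EC50, efficacy.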
# [9] = target: Glutaminase kidney isoform, mitochondrial (Homo sapiens) (UniProt O94925); experiment: qHTS for Inhibitors of Glutaminase (GLS): LOPAC Validation (AID 624146); also: potency is read from the fitted curve at half-maximal effect; nearly all actives have a fitted effect of over 60% in size
# Summary of the method: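 hKGA; 45 mM KH2PO4 pH 8.2 + 0.02% Tween-20; cpd via pin tool; 1 mM Gln soln; GluOx/HRP/Amplex Red; RT 30 min; fluor. t0 & final.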
# [10] = target: Glucocorticoid receptor (Homo sapiens) (UniProt P04150); experiment: qHTS assay for small molecule antagonists of glucocorticoid receptor signaling (AID 588533; active = well fitted inhibition curve with a large enough effect in the signal ratio, with a control signal flat, not every such curve was filed as active; the % refers to the signal ratio; also: potency is read from the fitted curve at half-maximal effect)
# Summary of the method: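 Antagonist-mode qHTS: compound titrations added to GRE-bla HeLa cells, then dexamethasone 2 nM final; 18 h, 37 C. CCF4 FRET fluorescence normalized to dexamethasone and DMSO; IC50 from Hill fit.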
# [11] = qHTS assay for small molecule antagonists of peroxisome proliferator-activated receptor delta signaling (AID 588535; active = well fitted inhibition curve with a large enough effect in the signal ratio, with a control signal flat, not every such curve was filed as active; the % refers to the signal ratio;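 as to max response: cells co-treated with a PPAR-delta agonist as stimulator during compound exposure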); details: HEK293T PPARd-UAS-bla, beta-lactamase FRET ratio, 18 h; 460 nm channel
# Summary of the method: (§1)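 Beta-lactamase reporter read-out (405 nm excitation, 460/530 nm emission) after CCF4 loading for 2 hrs at RT. HEK293T PPAR-delta-UAS-bla cells, 2% charcoal/dextran FBS, compounds for 18 hrs at 37 C. Hill fit gave IC50 and efficacy.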
# [12] = target: Peroxisome proliferator-activated receptor delta (Homo sapiens) (UniProt Q03181); experiment: as above
# Summary of the method: as §1
# [13] = target: Peroxisome proliferator-activated receptor gamma (Homo sapiens) (UniProt P37231); experiment: qHTS assay for small molecule antagonists of peroxisome proliferator-activated receptor gamma signaling (AID 588537; active = well fitted inhibition curve with a large enough effect in the signal ratio, with a control signal flat, not every such curve was filed as active; the % refers to the signal ratio;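 also: reporter cells co-stimulated with 50 nM rosiglitazone agonist during compound treatment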)
# Summary of the method: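 Read-out: CCF4 fluorescence (ex 405, em 460/530 nm) after 2 h at RT. Cells were HEK293 carrying a UAS-bla reporter and treated 16 h at 37 C with compound plus rosiglitazone (50 nM final). Normalized to rosiglitazone and DMSO.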
# [14] = qHTS assay for small molecule agonists of retinoid X receptor alpha signaling (AID 588544; calls by dose curve); details: HEK293T RXRa-UAS-bla, beta-lactamase reporter, 18 h; 530 nm emission
# [15] = target: Retinoic acid receptor RXR-alpha (Homo sapiens) (UniProt P19793); experiment: as above
# [16] = qHTS assay for small molecule antagonists of retinoid X receptor alpha signaling (AID 588546; active = well fitted inhibition curve with a large enough effect in the signal ratio, with a control signal flat, not every such curve was filed as active; the % refers to the signal ratio; also: potency is read from the fitted curve at half-maximal effect;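 as to max response: cells stimulated with 9-cis-retinoic acid as agonist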); details: HEK293T RXRa-UAS-bla, beta-lactamase ratio, antagonist mode; measured here: W530 green channel, cytotoxicity proxy
# Summary of the method: (§2)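 Beta-lactamase reporter inhibition, read as CCF4 fluorescence ratio (ex 405, em 460/530 nm) after 2 h at RT. HEK293T UAS-bla cells, 2500/well, were stimulated with 9-cis-RA at 500 or 100 nM final alongside test compound for 18 h at 37 C.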
# [17] = target: Retinoic acid receptor RXR-alpha (Homo sapiens) (UniProt P19793); experiment: as above; details: HEK293T RXRa-UAS-bla, beta-lactamase ratio, antagonist mode
# Summary of the method: as §2
# [18] = target: Luciferin 4-monooxygenase (Photinus pyralis) (UniProt P08659); experiment: Biochemical firefly luciferase enzyme assay for NPC (AID 624030);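 also: purified P. pyralis luciferase at 10 nM with luciferin and ATP substrate; nearly all actives have a fitted effect of over 70% in size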
# Summary of the method: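 Purified P. pyralis luciferase at 10 nM in 50 mM Tris Acetate (final), luminescence read within 5 minutes of enzyme addition to compounds. Activity normalised to PTC124 versus DMSO; concentration-response curves classed by r2, magnitude and activity.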
# [19] = S16 Schwann cell viability assay (CellTiter-Glo assay) (AID 624031);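 also: cellular ATP luminescence as a viability measure; nearly all actives have a fitted effect of over 70% in size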
# Summary of the method: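 Luminescent ATP read-out (CellTiter-Glo) after 24 h compound exposure of native S16 rat Schwann cells at 37 °C. Signals were normalized between cell-free wells and DMSO-treated cells, set as 0% activity.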
# [20] = S16 Schwann cell PMP22 intronic element firefly luciferase assay (AID 624032); also: nearly all actives have a fitted effect of over 30% in size; also: potency is read from the fitted curve at half-maximal effect
# Summary of the method: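 Rat S16 Schwann cells stably carrying firefly luciferase driven by a PMP22 intronic element, in 10% FBS, treated 24 h at 37 C. ONE-Glo luminescence normalized to PTC124 control and DMSO (0%); curves classed by r2, magnitude and activity.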
# Chain of Retinoic acid receptor RXR-alpha (Homo sapiens) (P19793 whole entry, looked up): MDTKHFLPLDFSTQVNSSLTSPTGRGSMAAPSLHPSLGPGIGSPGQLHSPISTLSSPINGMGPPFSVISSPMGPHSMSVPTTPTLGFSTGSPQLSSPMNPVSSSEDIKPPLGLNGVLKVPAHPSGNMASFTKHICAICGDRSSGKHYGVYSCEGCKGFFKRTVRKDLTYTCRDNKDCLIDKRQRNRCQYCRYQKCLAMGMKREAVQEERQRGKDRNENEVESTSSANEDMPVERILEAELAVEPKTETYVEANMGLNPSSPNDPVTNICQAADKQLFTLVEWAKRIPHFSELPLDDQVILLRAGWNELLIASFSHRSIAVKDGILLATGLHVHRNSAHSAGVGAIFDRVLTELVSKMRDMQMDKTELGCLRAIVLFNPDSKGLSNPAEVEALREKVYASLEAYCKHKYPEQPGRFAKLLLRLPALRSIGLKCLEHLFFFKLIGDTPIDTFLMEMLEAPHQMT
# Chain of Voltage-gated inwardly rectifying potassium channel KCNH2 (Homo sapiens) (Q12809 whole entry, looked up): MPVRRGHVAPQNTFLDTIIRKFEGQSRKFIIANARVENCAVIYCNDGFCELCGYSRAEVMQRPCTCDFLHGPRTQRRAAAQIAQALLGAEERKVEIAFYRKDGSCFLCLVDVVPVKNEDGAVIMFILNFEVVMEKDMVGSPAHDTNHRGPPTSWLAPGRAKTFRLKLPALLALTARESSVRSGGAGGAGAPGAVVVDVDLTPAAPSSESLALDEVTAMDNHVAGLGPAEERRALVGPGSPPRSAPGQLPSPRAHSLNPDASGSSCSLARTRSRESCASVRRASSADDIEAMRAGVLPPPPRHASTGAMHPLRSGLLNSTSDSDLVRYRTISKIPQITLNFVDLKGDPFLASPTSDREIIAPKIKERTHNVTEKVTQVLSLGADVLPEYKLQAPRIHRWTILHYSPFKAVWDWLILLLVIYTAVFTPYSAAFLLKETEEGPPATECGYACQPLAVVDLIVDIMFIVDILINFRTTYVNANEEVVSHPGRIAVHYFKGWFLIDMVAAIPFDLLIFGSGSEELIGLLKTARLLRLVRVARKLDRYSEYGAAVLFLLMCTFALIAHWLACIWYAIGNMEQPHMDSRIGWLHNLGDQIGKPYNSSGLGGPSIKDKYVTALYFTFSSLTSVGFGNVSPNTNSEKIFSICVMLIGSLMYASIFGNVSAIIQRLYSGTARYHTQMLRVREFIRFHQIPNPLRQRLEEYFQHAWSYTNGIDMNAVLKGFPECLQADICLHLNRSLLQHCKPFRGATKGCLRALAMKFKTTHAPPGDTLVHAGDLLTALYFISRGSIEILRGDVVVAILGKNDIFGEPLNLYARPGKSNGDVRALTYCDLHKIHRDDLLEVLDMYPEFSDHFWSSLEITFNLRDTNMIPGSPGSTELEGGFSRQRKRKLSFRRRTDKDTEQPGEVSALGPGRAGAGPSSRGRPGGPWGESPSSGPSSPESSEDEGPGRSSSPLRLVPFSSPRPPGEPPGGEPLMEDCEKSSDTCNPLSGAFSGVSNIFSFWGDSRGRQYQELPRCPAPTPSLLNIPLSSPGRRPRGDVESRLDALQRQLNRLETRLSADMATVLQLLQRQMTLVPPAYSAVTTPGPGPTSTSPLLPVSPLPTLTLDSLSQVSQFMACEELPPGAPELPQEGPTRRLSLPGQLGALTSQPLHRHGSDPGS
# Chain of Peroxisome proliferator-activated receptor gamma (Homo sapiens) (P37231 whole entry, looked up): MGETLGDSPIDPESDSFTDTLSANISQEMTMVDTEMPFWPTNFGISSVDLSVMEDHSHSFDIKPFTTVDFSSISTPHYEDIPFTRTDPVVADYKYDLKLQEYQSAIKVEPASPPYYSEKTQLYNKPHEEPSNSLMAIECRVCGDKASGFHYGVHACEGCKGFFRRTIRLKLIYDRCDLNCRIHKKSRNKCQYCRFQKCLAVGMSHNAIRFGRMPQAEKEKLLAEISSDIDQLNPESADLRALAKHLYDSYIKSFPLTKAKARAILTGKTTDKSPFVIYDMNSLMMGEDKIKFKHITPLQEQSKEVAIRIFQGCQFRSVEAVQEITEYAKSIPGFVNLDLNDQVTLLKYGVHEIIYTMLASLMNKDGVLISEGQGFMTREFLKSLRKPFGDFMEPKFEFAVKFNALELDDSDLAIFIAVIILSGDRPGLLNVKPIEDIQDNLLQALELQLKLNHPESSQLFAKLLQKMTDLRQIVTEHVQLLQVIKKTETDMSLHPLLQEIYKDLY
# Chain of Luciferin 4-monooxygenase (Photinus pyralis) (P08659 whole entry, looked up): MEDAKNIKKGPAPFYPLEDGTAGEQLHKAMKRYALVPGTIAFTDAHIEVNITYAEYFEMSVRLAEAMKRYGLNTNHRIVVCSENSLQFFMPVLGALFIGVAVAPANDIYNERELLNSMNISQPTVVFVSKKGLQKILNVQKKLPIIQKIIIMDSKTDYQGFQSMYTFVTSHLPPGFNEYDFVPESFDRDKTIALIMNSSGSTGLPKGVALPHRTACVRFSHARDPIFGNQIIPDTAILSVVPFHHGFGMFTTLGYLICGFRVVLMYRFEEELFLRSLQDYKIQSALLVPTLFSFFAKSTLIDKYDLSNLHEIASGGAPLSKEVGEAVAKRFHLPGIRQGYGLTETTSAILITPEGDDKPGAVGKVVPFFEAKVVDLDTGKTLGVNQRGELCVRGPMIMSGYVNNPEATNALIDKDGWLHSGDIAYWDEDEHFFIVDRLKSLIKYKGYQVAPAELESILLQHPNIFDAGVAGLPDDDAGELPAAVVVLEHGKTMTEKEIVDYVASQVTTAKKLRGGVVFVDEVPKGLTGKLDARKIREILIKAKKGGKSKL
# Chain of Thyroid hormone receptor beta (Homo sapiens) (P10828 whole entry, looked up): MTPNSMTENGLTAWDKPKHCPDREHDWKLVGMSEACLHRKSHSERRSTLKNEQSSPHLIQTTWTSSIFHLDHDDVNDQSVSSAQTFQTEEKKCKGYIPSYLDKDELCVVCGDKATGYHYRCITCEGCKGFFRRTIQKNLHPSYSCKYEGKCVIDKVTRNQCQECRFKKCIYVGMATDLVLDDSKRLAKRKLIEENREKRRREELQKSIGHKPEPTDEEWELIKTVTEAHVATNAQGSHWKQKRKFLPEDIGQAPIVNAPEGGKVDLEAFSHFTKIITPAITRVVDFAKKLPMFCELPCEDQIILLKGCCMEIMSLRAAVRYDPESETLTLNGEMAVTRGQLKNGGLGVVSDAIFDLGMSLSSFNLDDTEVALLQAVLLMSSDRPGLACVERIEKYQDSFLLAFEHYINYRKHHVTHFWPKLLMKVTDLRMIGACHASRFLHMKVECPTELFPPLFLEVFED
# Chain of Glucocorticoid receptor (Homo sapiens) (P04150 whole entry, looked up): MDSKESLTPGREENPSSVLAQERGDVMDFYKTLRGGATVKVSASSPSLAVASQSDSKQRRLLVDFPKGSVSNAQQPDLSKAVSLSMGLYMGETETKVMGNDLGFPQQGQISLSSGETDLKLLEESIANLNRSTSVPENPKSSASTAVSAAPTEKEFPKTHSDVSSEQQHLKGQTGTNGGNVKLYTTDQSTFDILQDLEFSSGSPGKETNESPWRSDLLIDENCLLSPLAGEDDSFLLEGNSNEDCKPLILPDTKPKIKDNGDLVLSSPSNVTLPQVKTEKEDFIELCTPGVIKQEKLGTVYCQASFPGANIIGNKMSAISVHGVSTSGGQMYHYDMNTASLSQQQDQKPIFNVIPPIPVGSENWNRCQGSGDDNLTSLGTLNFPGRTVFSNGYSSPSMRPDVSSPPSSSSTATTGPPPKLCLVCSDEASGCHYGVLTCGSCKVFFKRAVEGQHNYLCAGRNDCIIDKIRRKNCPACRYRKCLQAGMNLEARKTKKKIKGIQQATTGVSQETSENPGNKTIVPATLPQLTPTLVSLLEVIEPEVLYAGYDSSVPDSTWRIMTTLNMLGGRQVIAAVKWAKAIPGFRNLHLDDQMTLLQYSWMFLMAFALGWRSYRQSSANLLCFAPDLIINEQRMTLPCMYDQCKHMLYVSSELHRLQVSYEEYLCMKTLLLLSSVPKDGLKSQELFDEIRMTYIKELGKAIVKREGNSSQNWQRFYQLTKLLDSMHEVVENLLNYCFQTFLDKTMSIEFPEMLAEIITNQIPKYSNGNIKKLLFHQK
# Chain of Glutaminase kidney isoform, mitochondrial (Homo sapiens) (O94925 whole entry, looked up, canonical isoform): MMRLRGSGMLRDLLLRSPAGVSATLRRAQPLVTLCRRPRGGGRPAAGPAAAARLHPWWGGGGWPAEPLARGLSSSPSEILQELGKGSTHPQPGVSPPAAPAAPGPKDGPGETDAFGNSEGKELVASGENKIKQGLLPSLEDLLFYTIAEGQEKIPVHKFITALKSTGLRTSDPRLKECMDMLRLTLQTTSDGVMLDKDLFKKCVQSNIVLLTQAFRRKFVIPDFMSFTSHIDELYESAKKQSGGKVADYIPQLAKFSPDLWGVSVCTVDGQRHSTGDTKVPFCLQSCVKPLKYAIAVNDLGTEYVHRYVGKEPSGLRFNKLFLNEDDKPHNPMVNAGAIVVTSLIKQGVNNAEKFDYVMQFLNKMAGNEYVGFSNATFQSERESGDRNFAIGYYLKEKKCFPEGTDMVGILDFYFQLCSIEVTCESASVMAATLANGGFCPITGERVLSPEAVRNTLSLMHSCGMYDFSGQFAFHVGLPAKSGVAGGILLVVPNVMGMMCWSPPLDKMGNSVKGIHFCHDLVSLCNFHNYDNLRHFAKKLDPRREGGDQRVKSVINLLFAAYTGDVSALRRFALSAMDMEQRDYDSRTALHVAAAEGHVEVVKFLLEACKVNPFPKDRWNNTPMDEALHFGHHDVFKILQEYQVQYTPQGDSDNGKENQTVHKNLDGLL
# Chain of Peroxisome proliferator-activated receptor delta (Homo sapiens) (Q03181 whole entry, looked up): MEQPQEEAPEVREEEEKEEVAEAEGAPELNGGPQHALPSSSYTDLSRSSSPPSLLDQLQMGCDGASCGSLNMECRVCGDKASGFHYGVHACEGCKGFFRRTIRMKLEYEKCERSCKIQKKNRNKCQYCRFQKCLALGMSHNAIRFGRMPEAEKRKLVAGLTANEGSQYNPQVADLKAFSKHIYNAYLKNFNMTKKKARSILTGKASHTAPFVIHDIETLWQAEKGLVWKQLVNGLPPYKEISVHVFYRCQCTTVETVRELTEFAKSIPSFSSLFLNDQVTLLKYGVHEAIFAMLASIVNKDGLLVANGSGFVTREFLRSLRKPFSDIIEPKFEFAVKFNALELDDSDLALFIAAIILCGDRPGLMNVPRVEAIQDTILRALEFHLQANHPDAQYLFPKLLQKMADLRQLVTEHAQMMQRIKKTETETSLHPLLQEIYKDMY
structure (smiles),measurement,setting,value
CC(=O)Oc1ccc(C(c2ccc(OC(C)=O)cc2)c2ccccn2)cc1,outcome,[1],inactive
same,Potency,[2],inactive
same,outcome,[3],inactive
same,activity change % (negative = inhibition),[4],5.36% (inactive)
same,Potency,[5],inactive
same,Potency,[6],inactive
Oc1ccc(O)cc1,activation,[7],-0.636% (inactive)
same,outcome,[8],inactive
same,Potency,[5],inactive
same,Potency,[9],2.51 µM (active)
COc1cccc(OC)c1C(=O)N[C@@H]1C(=O)N2[C@@H]1SC(C)(C)[C@@H]2C(=O)O,Potency,[5],inactive
Nc1ccc(C(=O)O)cc1,activation,[7],-1.78% (inactive)
same,Potency,[10],inactive
same,max response,[11],41.6%
same,Potency,[12],inactive
same,outcome,[1],inactive
same,Potency,[13],inactive
same,max response,[14],0.621%
same,outcome,[15],inactive
same,outcome,[8],inactive
same,max response,[16],14.8%
same,max response,[17],-5.07% (inactive)
same,activity change % (negative = inhibition),[4],15.2% (inactive)
same,Potency,[5],inactive
same,Potency,[18],inactive
same,Potency,[19],inactive
same,Potency,[20],inactive
Oc1c(I)cc(Cl)c2cccnc12,Potency,[10],28.2 µM (active)
same,outcome,[3],inactive
same,outcome,[8],inactive
same,activity change % (negative = inhibition),[4],-33.1% (inactive)
same,Potency,[5],inactive
same,Potency,[20],11.4 µM (active)
CC/C(=C(/CC)c1ccc(O)cc1)c1ccc(O)cc1,activation,[7],-20.1% (inactive)
same,Potency,[2],inactive
same,outcome,[3],inactive
same,max response,[14],-0.375%
same,outcome,[15],inactive
same,outcome,[8],inactive
CC(=O)O[C@]1(C(C)=O)CC[C@H]2[C@@H]3C[C@H](C)C4=CC(=O)CC[C@]4(C)[C@H]3CC[C@@]21C,Potency,[5],inactive
Cc1cc(=O)n(-c2ccccc2)n1C,outcome,[1],inactive
same,Potency,[13],inactive
same,Potency,[2],inactive
same,outcome,[3],inactive
same,max response,[14],-30.7%
same,outcome,[15],inactive
same,max response,[16],-18.2%
same,max response,[17],0.0131% (inactive)
same,activity change % (negative = inhibition),[4],5.56% (inactive)
same,Potency,[5],inactive
same,Potency,[18],inactive
same,Potency,[19],inactive
same,Potency,[20],inactive
"Cc1c2oc3c(C)ccc(C(=O)N[C@@H]4C(=O)N[C@H](C(C)C)C(=O)N5CCC[C@H]5C(=O)N(C)CC(=O)N(C)[C@@H](C(C)C)C(=O)O[C@@H]4C)c3nc-2c(C(=O)N[C@@H]2C(=O)N[C@H](C(C)C)C(=O)N3CCC[C@H]3C(=O)N(C)CC(=O)N(C)[C@@H](C(C)C)C(=O)O[C@@H]2C)c(N)c1=O (I: T[dV]P[Sar][NMeV] / II: T[dV]P[Sar][NMeV]; ester I:1-I:C, II:1-II:C; linker I:N-II:N via Actinocin(9to1))",Potency,[10],126 nM (active) and 112 nM (active)
same,outcome,[3],inactive
same,outcome,[8],inactive
same,max response,[16],-13.6% and -1.23%
same,Potency,[17],31.6 nM (active) and 14.1 nM (active)
same,Potency,[4],0.0501 µM (active)
same,Potency,[5],inactive
same,Potency,[18],inactive
C=C(CC)C(=O)c1ccc(OCC(=O)O)c(Cl)c1Cl,activation,[7],-8.92% (inactive)
same,outcome,[8],inactive
same,Potency,[5],inactive
same,Potency,[18],inactive
